From PubChem BioAssay
A488 autofl: qHTS Assay for Spectroscopic Profiling in A488 Spectral Region; compound autofluorescence, A488 spectral region, dye equivalency; Compound Type: qHTS ECL - MLSMR; max dye equivalency, M; hit rate 0.1% among 59,000; AID 591, 2007
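Read-out: relative fluorescence at 480/540 nm, expressed as Alexa 488 dye-equivalent concentration from a six-point A488 standard included per plate. Conditions: 100 mM Tris, pH 8.0; 15 min incubation, room temperature.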
Resorufin fluor: qHTS Assay for Spectroscopic Profiling in Resorufin Spectral Region; Compound fluorescence, resorufin region 547/598 nm, buffer; stronger effect = higher value; max dye-equivalent concentration, M; hit rate 0.04% among 59,000
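Tris 100 mM pH 8.0; compound added, 15 min RT; CCD imager read, ex 547 nm/em 598 nm; signal normalized to resorufin standard curve (six concentrations per plate) as dye-equivalent concentration.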
Fluorescein autfl: qHTS Assay for Spectroscopic Profiling in Fluorescein Spectral Region; hit rate 0.91% among 59,000; Compound autofluorescence, 480/540 nm, fluorescein-equivalent; stronger effect = higher value; max fluorescein-equivalent concentration, M; AID 593, 2007; in the data active = max fluorescein-equivalent concentration above about 10 nM; inconclusive = between about 1.1 nM and that limit
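Compounds were pin-transferred into 100 mM Tris buffer, pH 8.0, and incubated 15 min at room temperature. Fluorescence was read at 480 nm excitation/540 nm emission. Signals were normalized to an on-plate six-point fluorescein standard curve as dye-equivalent concentration.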
A647 autofl: qHTS Assay for Spectroscopic Profiling in A647 Spectral Region; Compound fluorescence, A647 channel (570/671 nm), Tris buffer; max dye-equivalent concentration, M; 59,000 tested, under 10 active;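 also: values scaled relative to a standard on each plate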
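Spectral profiling of library compounds in pH 8.0 Tris: 15 min room-temperature incubation, single ex/em pair (570/671 nm), response normalized to Alexa 647 equivalents.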
Rhodamine fluor: qHTS Assay for Spectroscopic Profiling in Rhodamine Spectral Region; Rhodamine-region fluorescence, 547/598 nm, Tris buffer; stronger effect = higher value; max dye-equivalent concentration, M; hit rate 0.05% among 59,000; AID 594, 2007; in the data active = max dye-equivalent concentration above about 11 nM; inconclusive = between about 1.1 nM and that limit
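Intrinsic compound fluorescence, ex 547 / em 598 nm, CCD imager. Tris 100 mM pH 8.0; 15 min RT. Output = rhodamine dye-equivalent concentration at each compound concentration.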
TexasRed autofl: qHTS Assay for Spectroscopic Profiling in Texas Red Spectral Region; Compound fluorescence, Texas Red channel, 547/618 nm; stronger effect = higher value; AID 587, 2007; max dye-equivalent concentration, M; hit rate 0.06% among 59,000; in the data active = max dye-equivalent concentration above about 10 nM; inconclusive = between about 1.1 nM and that limit
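qHTS profiling of intrinsic compound fluorescence; 100 mM Tris pH 8.0; 15 min RT; ex 547 / em 618 nm; response expressed as Texas Red dye-equivalent concentration from six-point plate standard.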
An asterisk follows results filed as active; i = inactive; ? = inconclusive. Sampled rows, rich in hits. Any-hit rate of the full collection: about 0.95%. Unless noted, no rule for the calls is given here.

SMILES	A488 autofl	Resorufin fluor	Fluorescein autfl	A647 autofl	Rhodamine fluor	TexasRed autofl
Clc1nc(NCCc2ccccc2)c2ncn(-c3ccccc3)c2n1	i	i	i	1e-09	i	i
O=C(NCc1ccc(F)cc1)C1CCN(C(=O)NCc2ccccc2)CC1	i	i	1.03e-08M*	1e-09	i	i
CCN(CC)c1ccc2cc(C(=O)Nc3ccccn3)c(=O)oc2c1	2.6e-08M*	i	5.44e-07M*	4.33e-08	i	i
CCN(CC)c1nc2ccccc2nc1C(C#N)C(=O)NCCCOC (configuration not stated)	i	i	?	6.7e-09	i	i
Cc1ccc(C(=O)O[C@@H](C(=O)O)[C@@H](OC(=O)c2ccc(C)cc2)C(=O)O)cc1 (tested in a mixture with another compound)	i	i	?	5.69e-08	i	i
CC1(C)CCC[C@@]2(C)[C@@H]1CC[C@]1(C)OC(=O)C[C@@H]21	i	i	i	1e-09	i	i
COC(=O)[C@H]1[C@@H]2C[C@H]3c4[nH]c5ccccc5c4CCN3C[C@@H]2CC[C@@H]1O	i	i	i	1.5e-09	i	i
N#C[C@@H](Cc1ccc(O)c(O)c1)C(=O)N1CCc2ccccc21	i	i	?	2.21e-08	i	i
CCCC(=O)Nc1ccc(NC(=O)Cc2ccccc2)cn1	i	i	?	3.3e-09	i	i
CCOC(=O)CNC(=O)c1cc(-c2ccc3c(c2)OCCO3)oc1C	?	i	4.52e-08M*	5.5e-09	i	i
CNc1ncnc2c1ncn2[C@H]1C[C@@H](OP(=O)(O)O)[C@H](COP(=O)(O)O)O1	i	i	?	1.3e-09	i	i
CC[C@@]1(O)C(=O)OCc2c1cc1n(c2=O)Cc2cc3c(CN(C)C)c(O)ccc3nc2-1	2.05e-08M*	i	4.27e-07M*	4.7e-09	i	?
CCOC(=O)c1cnn2c(C(F)(F)F)cc(-c3ccco3)nc12	i	i	i	1e-09	i	i
CCCCc1cc(=O)oc2c(CN(C)C)c(O)ccc12	i	i	?	2.69e-08	i	i
N#CC(C(=O)NC1CC1)c1nc2ccccc2nc1N1CCCC1 (configuration not stated)	?	i	1.79e-07M*	8.2e-09	i	?
COc1ccc(CCn2c(=N)c(C#N)cc3c(=O)n4ccccc4nc32)cc1	i	i	1.01e-08M*	2.7e-09	i	i
CC[C@]1(O)C[C@H]2CN(CCc3c([nH]c4ccccc34)[C@](C(=O)OC)(c3cc4c(cc3OC)N(C)[C@@H]3[C@](O)(C(=O)OC)[C@H](OC(C)=O)[C@]5(CC)C=CCN6CC[C@]43[C@@H]65)C2)C1	i	i	?	1.9e-09	i	i
O=S(=O)(Nc1nc2ccccc2[nH]1)c1ccc(Cl)cc1	i	i	i	5.77e-08	i	i
COc1ccc(C2C=C(c3ccc(Br)s3)Nc3ncnn32)cc1OC (configuration not stated)	7.32e-08M*	i	1.26e-06M*	1e-09	i	i
CCOc1ccccc1C1C(C#N)=C(N)SC(N)=C1C#N	i	i	1.26e-08M*	9e-09	i	i
COc1ccc(-c2c3c(=O)n(C)c(=O)n(C)c3c3nnc4ccccc4n23)cc1	i	i	1.35e-08M*	1e-09	i	i
CC(C)C1=CC2=CC[C@H]3[C@@](C)(CCC[C@]3(C)C(=O)O)[C@@H]2CC1	i	i	i	1.9e-09	i	i
CCOC(=O)c1csc(NC(=O)CSc2nnnn2-c2ccc(OCC)cc2)n1	i	i	2.29e-08M*	1e-09	i	i
O=C(COC(=O)CCc1c[nH]c(=O)[nH]1)Nc1ccccc1	i	i	1.83e-08M*	1e-09	i	i
CN(C)C=Nc1nonc1-c1ncn[nH]1	i	i	i	2.71e-08	i	i
CCCCCCCCCCCCCCCCCCOC[C@@H](COP(=O)([O-])OCC[N+](C)(C)C)OC	i	i	?	5.28e-08	i	?
CCOC(=O)c1cc2c(=O)n3ccccc3nc2n(Cc2ccccc2)c1=N	?	i	1.6e-07M*	2.03e-08	i	i
O=C(O)c1cc(O)c2c(c1)C(=O)c1cccc(O)c1C2=O	?	i	8.63e-08M*	2.33e-08	i	i
